The panel holds about 83,000 compounds, 20% with a hit somewhere; the sample as a whole holds those more often.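 Assay: single dose, 48 h. Readout: percent growth (0 = no net growth; negative = cell death). Active: <10.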 A number with no mark means an inactive call. Calls of active or inactive are those of the source.

In this test the test system is MDA-MB-468 breast. The test is described as follows: NCI-60 one-dose screen, 48 h (100 = growth as untreated, 0 = no growth, -100 = all killed). Conditions: 10 µM unless noted.
Consider `Nc1nc(C(=O)N/N=C/c2ccc(N3CCOCC3)cc2)nn1-c1ccc(S(N)(=O)=O)cc1`, for which the growth is 105%.

As to `COc1ccc(-c2nc(Nc3nc4ccccc4[nH]3)nc(N)c2C#N)cc1`, the growth was 121%.

With `CC(C)c1[nH]nc2c(NCc3ccc(-c4ccccn4)cc3)nc(SCCN)nc12`, the growth was -60.3% (active).

Take `COc1cc2nc(-c3ccc(C(F)(F)F)cc3)cc(OCCCNCC3CCCO3)c2cc1OC` (stereo not given): the growth is 14.2%.

`c1ccc(CO[C@H]2CO[C@H]3[C@@H]2OC[C@@H]3Oc2ccc(Nc3ncnc4ccsc34)cc2)cc1`: the growth was 51.5%.

For the compound `CC(=O)Nc1ccc2c(c1)/C(=C\C=C/c1ccc([N+](C)(C)C)cc1)c1ccccc1-2`, the growth was 21.5%.

For `CC(=O)N(C)c1ccc(Nc2ccc(Nc3ccc(N(C)C(C)=O)cc3)c3c2C(=O)c2ccccc2C3=O)cc1`, the growth was 30.9%.

`Cc1c(C(=N)C(C#N)C#N)c(=N)oc2c1ccc1ccccc12`: the growth is 54.5%.

On to `CCOC(=O)c1c(Nc2ccccc2)nn2c(-c3cccs3)ccnc12`, for which the growth is 73.3%.

As for `CC(=O)c1ccc(NS(=O)(=O)c2ccc([N+](=O)[O-])cc2)cc1`, the growth is 98.9%.

Regarding `O=c1nc(-c2ccccc2)c2cc(-c3ccc(N4CCOCC4)cc3)ccc2[nH]1`, the growth was 77.4%.

With `O=C(/C=C1\C(=O)N(Cc2ccccc2)c2ccccc21)c1ccc(OCCN2CCCCC2)cc1`, the growth is 19.6%.

In the case of `O=C(NN(C(=O)c1ccccc1)c1cccs1)c1ccccc1`, the growth was 103%.

For the compound `CNc1ccc(Br)c2c1C(=O)c1ccccc1C2=O`, the growth is 112%.

Take `CCc1cc(C)cc(O)c1`: the growth is 94.7%.

As for `COc1ccc(C(=O)N/N=C/c2ccc(O)cc2O)cc1Nc1ccnc(C(F)(F)F)c1`, the growth is 29.2%.

Turning to `C/C=C(\C)C(C(=O)NC1CCCCC1)N(C(=O)C1CCc2cc(F)ccc2O1)c1ccc(Cl)cc1` (stereo not given), the growth was 97%.

As for `C#CCOc1ccc(/C=N/Nc2nc(-c3cc4cc(Br)cc(Br)c4oc3=O)cs2)cc1`, the growth is 106%.

Consider `COC(=O)c1c2c(c(C)[n+]([O-])c1C)C(=O)C(NCc1ccc(Cl)cc1)=CC2=O`, for which the growth is 39.8%.

In the case of `CN1CCN(Cc2ccc(NC(=O)c3cncc(C#Cc4cncc5[nH]ncc45)c3)cc2C(F)(F)F)CC1`, the growth is 16.6%.

`CCN(CC)CCNC(=O)c1c(C)[nH]c(/C=C2\C(=O)Nc3cc(NC(=O)NC(=O)c4ccc(OC)cc4F)ccc32)c1C`: the growth was 75.2%.

For the compound `C[C@@]1(C(=O)Nc2ccc(F)nc2)CCCN1c1nc(Nc2cc(C3CC3)[nH]n2)c2cccn2n1`, the growth is 13.1%.

In the case of `COc1cc(/C=C2\CN(C)CC3=C2Nc2nc(SC)[nH]c(=O)c2C3c2cc(OC)c(OC)c(OC)c2)cc(OC)c1OC` (stereo not given), the growth is 39.5%.

`C=CCn1c(C)nc2cc(Nc3nc(N4CCCC4)nc4nc[nH]c34)ccc21`: the growth is 51.1%.

For `CC(=O)Nc1ccc2c(c1)Cc1cc(F)ccc1-2`, the growth was 101%.

On to `N#Cc1cc(-c2ccnc(Nc3ccc(NC(=O)CCl)cc3)n2)ccc1N1CCCC1`, for which the growth was -45.9% (active).

With `Cc1ccc(/C=C2\CN(C(=O)C(Cl)Cl)C/C(=C\c3ccc(C)cc3)C2=O)cc1`, the growth was -65.9% (active).

As for `COc1ccc(C2NC(=O)c3cc4c(cc3N2)OCO4)cc1` (stereo not given), the growth was -1.6% (active).

As for `C[C@H](C(=O)N[C@@H](Cc1ccc(-c2ccccc2)cc1)C(=O)NC1CC(C)(C)N(C)C(C)(C)C1)c1ccc(-c2ccccc2)c(F)c1`, the growth was -86.5% (active).

For `CC[C@@H](C)OC(=O)c1nn(C(C)=O)c2ccccc12`, the growth was 82.4%.

On to `C1=CN2CC(c3ccccc3)=NNC2c2ccccc21` (stereo not given), for which the growth was 82.5%.

As for `COc1ccc(C(=NNS(=O)(=O)c2ccc(C)cc2)c2ccccc2)cc1OC`, the growth is 103%.

With `NC(=N\N=C/Cc1ccccc1)/C(N)=N\N=C\Cc1ccccc1`, the growth is 112%.

Regarding `NNC(=O)c1ccc(-n2nc(-c3ccccc3)c3ccccc32)cc1`, the growth was 38.3%.

Consider `Oc1[nH]c2ccccc2c1/C=c1/ccc2c(c1)N=C(c1cc(F)cc(F)c1)N=2`, for which the growth is 20.6%.

Take `Nc1c(C(=O)Nc2ccncc2)sc2nc3c(cc12)CCCCCCCC3`: the growth was -75.7% (active).

As to `O=C(Nc1cccc(N=Cc2c(O)ccc3ccccc23)c1)c1ccccc1`, the growth is 98.9%.

For `Nc1c2c(nc3ccc(Cl)cc13)CC(c1ccccc1)CC2=O` (stereo not given), the growth is -5.35% (active).

For `Cc1ccc(C(=O)Nc2ccccc2N)cc1`, the growth was 79.1%.

With `CCCCCCCSc1ncnc2[nH]ncc12`, the growth was 68.8%.

The values above are taken from PubChem BioAssay (NCI).
